Source: PubChem BioAssay (NCATS)
Results filed as inconclusive are left out. Activity calls are given as the source filed them. Unless noted, calls follow the shape of the dose curve; as a rule, active = well fitted curve in the direction sought with a large enough effect; inconclusive = small, poorly fitted or top-dose-only effect, or another doubt; inactive = no such curve, though single readings can be large; an effect the other way counts as inactive or inconclusive.

Experiments:
[1] = qHTS for Inhibitors of the Functional Ribonucleoprotein Complex (vRNP) of Lassa (LASV) Arenavirus: Viability assay - alamar blue signal for LASV Primary Screen (AID 1347083; calls by dose curve; tested in HEK293 reporter line; also: nearly all actives have a fitted effect of over 80% in size)
[2] = qHTS for Inhibitors of the Functional Ribonucleoprotein Complex (vRNP) of Lymphocytic Choriomeningitis Arenaviruses (LCMV): Viability assay - alamar blue signal for LCMV Primary Screen (AID 1347085; calls by dose curve; tested in HEK293 reporter line; also: nearly all actives have a fitted effect of over 80% in size)
[3] = biological target: Nucleoprotein (Lymphocytic choriomeningitis virus (strain Armstrong)) (UniProt P09992); experiment: qHTS for Inhibitors of the Functional Ribonucleoprotein Complex (vRNP) of Lymphocytic Choriomeningitis Arenaviruses (LCMV): LCMV Primary Screen - GLuc reporter signal (AID 1347086; calls by dose curve; also: nearly all actives have a fitted effect of over 70% in size)
Nucleoprotein (Lymphocytic choriomeningitis virus (strain Armstrong)), sequence (P09992 whole entry, looked up): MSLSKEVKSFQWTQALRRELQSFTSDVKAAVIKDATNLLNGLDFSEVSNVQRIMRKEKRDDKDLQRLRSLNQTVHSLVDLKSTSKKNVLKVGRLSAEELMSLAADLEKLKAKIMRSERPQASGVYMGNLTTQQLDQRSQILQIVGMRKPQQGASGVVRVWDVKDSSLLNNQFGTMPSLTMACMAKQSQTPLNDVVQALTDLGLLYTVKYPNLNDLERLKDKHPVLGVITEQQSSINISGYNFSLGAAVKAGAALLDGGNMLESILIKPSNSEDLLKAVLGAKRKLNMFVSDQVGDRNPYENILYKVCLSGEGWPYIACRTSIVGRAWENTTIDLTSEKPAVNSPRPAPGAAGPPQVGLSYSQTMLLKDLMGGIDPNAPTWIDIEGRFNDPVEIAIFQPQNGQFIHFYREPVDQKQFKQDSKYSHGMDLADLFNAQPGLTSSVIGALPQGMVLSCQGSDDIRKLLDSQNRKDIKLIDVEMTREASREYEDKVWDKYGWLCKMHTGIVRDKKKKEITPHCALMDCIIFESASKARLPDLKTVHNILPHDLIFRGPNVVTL

[4] = qHTS of pediatric cancer cell lines to identify multiple opportunities for drug repurposing: Primary screen for TC32 cells (AID 1347089); also: nearly all actives have a fitted effect of over 60% in size
In short: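 Measured quantity: luminescence from CellTiter-Glo, reflecting metabolically active TC32 cells following 48 h of compound. Curves came straight from multi-point titrations, with 8 or 11 points in primary and 11 in confirmatory screening.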

[5] = qHTS of pediatric cancer cell lines to identify multiple opportunities for drug repurposing: Primary screen for DAOY cells (AID 1347090); also: nearly all actives have a fitted effect of over 55% in size
In short: (§1)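 Cell viability, CellTiter-Glo luminescence; 500-1,000 cells/well, 8- or 11-point titration, 48 h compound exposure at 37 degrees C, 5% CO2. Controls: DMSO neutral, bortezomib 2.3 µM final as positive.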

[6] = qHTS of pediatric cancer cell lines to identify multiple opportunities for drug repurposing: Primary screen for SJ-GBM2 cells (AID 1347091)
In short: as §1

[7] = qHTS of pediatric cancer cell lines to identify multiple opportunities for drug repurposing: Primary screen for A673 cells (AID 1347092); also: nearly all actives have a fitted effect of over 45% in size
In short: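 Cells are plated, rested 5 h, dosed by pintool, incubated 48 h, then lysed with CellTiter-Glo and read by luminescence. DMSO is the neutral control; bortezomib at 2.3 uM final is the positive control.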

[8] = qHTS of pediatric cancer cell lines to identify multiple opportunities for drug repurposing: Primary screen for SK-N-MC cells (AID 1347093)
In short: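 Metabolically active cells were quantified by ATP-dependent luminescence (CellTiter-Glo, 15 min at room temperature) following 48 h treatment. Cells had been plated at 500-1,000 per well and settled for 5 h beforehand.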

[9] = qHTS of pediatric cancer cell lines to identify multiple opportunities for drug repurposing: Primary screen for BT-37 cells (AID 1347094)
In short: (§2)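 Luminescence from CellTiter-Glo served as readout of metabolically active cells after 48 h compound exposure. Titrations: MIPE 11-point, from 0.78 nM; NPC 8-point, from 0.59 nM (final). Concentration-response curves came straight from the primary screen.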

[10] = qHTS of pediatric cancer cell lines to identify multiple opportunities for drug repurposing: Primary screen for NB-EBc1 cells (AID 1347095)
In short: as §2

[11] = qHTS of pediatric cancer cell lines to identify multiple opportunities for drug repurposing: Primary screen for U-2 OS cells (AID 1347096); also: nearly all actives have a fitted effect of over 50% in size
In short: (§3)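 Cells (500-1,000/well) rested 5 h, then received compounds for 48 h; metabolically active cells were measured by CellTiter-Glo luminescence. Final concentrations spanned up to 46 µM (MIPE, 11-point) or 0.59 nM-46 µM (NPC, 8-point) in primary screens, 11-point in follow-ups.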

[12] = qHTS of pediatric cancer cell lines to identify multiple opportunities for drug repurposing: Primary screen for Saos-2 cells (AID 1347097); also: nearly all actives have a fitted effect of over 40% in size
In short: as §2

[13] = qHTS of pediatric cancer cell lines to identify multiple opportunities for drug repurposing: Primary screen for SK-N-SH cells (AID 1347098); also: nearly all actives have a fitted effect of over 65% in size
In short: as §3

[14] = qHTS of pediatric cancer cell lines to identify multiple opportunities for drug repurposing: Primary screen for NB1643 cells (AID 1347099); also: nearly all actives have a fitted effect of over 50% in size
In short: as §2

[15] = qHTS of pediatric cancer cell lines to identify multiple opportunities for drug repurposing: Primary screen for LAN-5 cells (AID 1347100)
In short: as §3

Measured: Potency
Potency is read from the fitted curve at half-maximal effect.

CC[C@@H]1[C@@H](C)O[C@@](O)([C@@H](C)[C@H](O)[C@H](C)[C@H]2OC(=O)C=CC=C[C@@H](C)[C@@H]([C@@H](C)[C@@H](O)[C@H](C)[C@@]3(O)C[C@H](O[C@H]4C[C@H](O)[C@H](O)[C@H](C)O4)[C@H](CC)[C@@H](C)O3)OC(=O)C=CC=C[C@@H]2C)C[C@H]1O[C@H]1C[C@H](O)[C@H](O)[C@H](C)O1
active: [1] 43.2 µM | [2] 38.5 µM | [3] 13.7 µM | [4] 18.6 µM | [5] 0.469 µM | [6] 0.526 µM | [7] 0.743 µM | [8] 0.372 µM | [9] 0.685 µM | [10] 0.418 µM | [11] 0.935 µM | [12] 0.372 µM | [13] 21.5 µM | [14] 0.833 µM | [15] 0.372 µM

COc1ccc2c3n(c(=NC(=O)c4cccnc4)nc2c1OC)CCN3
active: [1] 1.53 µM | [2] 0.968 µM | [3] 0.769 µM

OCCn1cc(-c2ccc3c(c2)CCC3=NO)c(-c2ccncc2)n1
active: [1] 10.9 µM | [2] 1.72 µM | [3] 7.69 µM

CCOc1cc(N2CCC(O)CC2)ccc1Nc1ncc2c(n1)N(C)c1ccccc1C(=O)N2C
active: [1] 7.69 µM | [2] 6.85 µM | [3] 3.43 µM

COc1ccccc1[C@H](c1cccc2ccccc12)[C@@](C)(C#N)C(=O)N1CCC(c2cccc(C(F)(F)F)c2)CC1
inactive: [3]
active: [1] 21.7 µM

CCCCN1CCC(CNC(=O)c2c3n(c4ccccc24)CCCO3)CC1
active: [1] 17.2 µM | [2] 7.69 µM | [3] 4.32 µM

NC(=O)c1ccc(-c2nc(-c3ccc4c(c3)OCCO4)c(-c3ccccn3)[nH]2)cc1
inactive: [3]
active: [1] 21.7 µM

CN(C)Cc1ccc(-c2nc3cccc4c3n2CCNC4=O)cc1
active: [1] 21.7 µM | [2] 6.85 µM
inactive: [3]

COc1ccc(-c2c(-c3ccc(O)cc3O)n[nH]c2C)cc1
inactive: [1] | [2] | [3]

CCN1CCN(CC(=O)Nc2ccc(-c3cccc4c(=O)cc(N5CCOCC5)oc34)c3sc4ccccc4c23)CC1
active: [1] 0.544 µM | [2] 1.22 µM | [3] 1.22 µM

CO[C@@H]1[C@H](N(C)C(=O)c2ccccc2)C[C@H]2O[C@]1(C)n1c3ccccc3c3c4c(c5c6ccccc6n2c5c31)C(=O)NC4
active: [1] 3.06 µM
inactive: [3]

COc1cc2nc(N3CCCN(C)CC3)nc(NC3CCN(Cc4ccccc4)CC3)c2cc1OC
active: [1] 0.611 µM | [2] 21.7 µM | [3] 12.2 µM

Cc1nc(N)sc1-c1ccnc(Nc2ccc(N3CCOCC3)cc2)n1
inactive: [3]
active: [1] 7.69 µM | [2] 13.7 µM

COc1nn(CSP(=S)(OC)OC)c(=O)s1
inactive: [1] | [2] | [4] | [11]

c1cc2c(cc1[C@H]1OC[C@H]3[C@H]1CO[C@H]3c1ccc3c(c1)OCO3)OCO2
not listed: [5] | [9] | [13]
inactive: all other assays above

Cc1nc2cnc3ccc(C#Cc4cccnc4)cc3c2n1-c1ccc(C(C)(C)C#N)cc1
active: [1] 0.0432 µM | [2] 0.109 µM | [3] 0.109 µM

CC(C)(O)C=CC(=O)[C@](C)(O)[C@H]1[C@H](O)C[C@]2(C)[C@@H]3CC=C4[C@@H](C=C(O)C(=O)C4(C)C)[C@]3(C)C(=O)C[C@@]12C
active: [1] 3.06 µM | [2] 9.68 µM | [3] 10.9 µM | [4] 1.31 µM | [5] 0.187 µM | [6] 0.209 µM | [7] 0.187 µM | [8] 0.0332 µM | [10] 0.332 µM | [11] 0.148 µM | [12] 0.105 µM | [13] 0.152 µM | [14] 0.0372 µM | [15] 0.0743 µM

CN(c1ncccc1CNc1nc(Nc2ccc3c(c2)CC(=O)N3)ncc1C(F)(F)F)S(C)(=O)=O
active: [1] 24.3 µM | [2] 34.3 µM
